# From PubChem BioAssay AID1259318 (Sanford-Burnham Center for Chemical Genomics, 2017)
# About 3,000 (0.81%) of roughly 370,000 compounds were called active. Shown is part of a subset that was picked to be rich in actives. Values without a mark were called inactive.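 Rule for the calls: active = activity above about 14% (limit read from the data; passing the limit was not always enough); inactive = the rest.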
# Molecular target: Nuclear receptor subfamily 1 group D member 1 (Homo sapiens) (UniProt P20393)
# Sequence (P20393 whole entry, looked up): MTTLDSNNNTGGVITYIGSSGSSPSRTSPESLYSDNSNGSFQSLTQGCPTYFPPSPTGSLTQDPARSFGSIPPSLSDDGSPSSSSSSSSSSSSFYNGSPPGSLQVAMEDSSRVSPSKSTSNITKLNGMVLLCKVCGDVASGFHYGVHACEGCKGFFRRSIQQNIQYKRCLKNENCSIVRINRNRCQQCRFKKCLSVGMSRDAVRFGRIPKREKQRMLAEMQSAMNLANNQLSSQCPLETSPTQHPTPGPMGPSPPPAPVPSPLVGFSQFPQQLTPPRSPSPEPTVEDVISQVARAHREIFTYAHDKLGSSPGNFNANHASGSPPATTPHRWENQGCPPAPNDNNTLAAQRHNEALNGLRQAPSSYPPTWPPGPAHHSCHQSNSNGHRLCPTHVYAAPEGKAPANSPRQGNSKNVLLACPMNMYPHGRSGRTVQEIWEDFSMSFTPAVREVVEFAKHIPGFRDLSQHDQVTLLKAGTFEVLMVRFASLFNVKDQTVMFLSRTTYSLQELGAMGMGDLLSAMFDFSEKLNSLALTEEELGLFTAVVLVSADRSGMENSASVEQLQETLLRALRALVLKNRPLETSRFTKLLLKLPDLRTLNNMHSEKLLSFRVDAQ
# Experiment: Rev-erbα–DNA interaction modulation – biochemical, FITC-DNA, fluorescence polarization, uHTS, primary screen (AID 1259318);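 note: 0% = DMSO wells with 35 nM protein and 100% = DMSO wells with 750 nM protein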
# Details: Rev-erbα–FITC-DNA binding, 90 min, at 10 µM, hits give high values
row,Compound,activity
1,Cc1nn2c(NCCN(C)C)c3c(nc2c1-c1ccccc1)CCC3,-0.8%
2,CCOC(=O)C1=CN(Cc2ccc(Br)cc2)S(=O)(=O)N(C)C1C (stereo not given),-0.38%
3,CCCCCCCCCc1ccc(OCCOCCOCCOCCOCCOCCOCCOCCOCCO)cc1,2.2%
4,COc1ccc(CNC(=O)C2CCN(C(=O)c3ccccc3)CC2)cc1,1.27%
5,Cc1cc(NCc2cccnc2)no1,2.81%
6,COc1ccccc1CCNC(=O)C1CCN(c2nc(C)cc(C)n2)CC1,2.47%
7,Cn1c(N)cc(-c2ccc(F)cc2)c(C#N)c1=O,-1.46%
8,Cc1nn(C)cc1N1C(=O)c2cccc3c(N)ccc(c23)C1=O,153% (active)
9,CN(C(=O)COC(=O)Cn1cnc2c1c(=O)n(C)c(=O)n2C)C1(C#N)CCCCC1,0.32%
10,CC1CN(C(=O)c2ccc3c(c2)OCO3)OC(c2ccccc2)O1 (stereo not given),8.07%
11,Cc1cc(NC(=O)Cn2nc(C(F)(F)F)c3c2CCCC3)no1,-1.28%
12,Cc1ccc(NS(=O)(=O)c2cc3c(cc2C)NC(=O)CO3)cc1,10.7%
13,COc1ccc(C(=O)CN2C(=O)NC3(CCc4ccccc43)C2=O)c(OC)c1 (stereo not given),6.28%
14,Cc1nonc1NC(=O)CSc1nc2ccccc2cc1C#N,39.8% (active)
15,CCn1c(SCC(=O)N(C)C2CCS(=O)(=O)C2)nnc1-c1cccs1 (stereo not given),1.18%
16,Cc1[nH]c2ccccc2c1CC(=O)Nc1ccc(Nc2cccnc2)c(-c2cccc(Cl)c2)c1,3.32%
17,O=C(Nc1cccc(Cl)c1)OC1CC2CC1[C@H]1CCCCN1[C@H]2Cc1ccccc1 (stereo not given in full),0.26%
18,COCCCNC(=O)C1CCC(CNS(=O)(=O)c2ccc(OC)cc2)CC1 (stereo not given),-5.72%
19,C=C1C(C(C)C)N(C)C2=NC(c3ccccc3)CC(=O)N12 (stereo not given),0.81%
20,CCCn1c(N)c(C(=O)CSc2nc3ccccc3c(=O)n2-c2ccc(OC)cc2)c(=O)[nH]c1=O,-7.88%
21,c1ccc2c(c1)nnn2-c1ccncc1,1.17%
22,Cc1nc(N2CCC(C)CC2)c2c(C)c(C(=O)Nc3cc(F)ccc3C)sc2n1,15.7%
23,Cc1ccc(CC(=O)Nc2cccc(C#N)c2)cc1,0.97%

row,Compound,activity
1,COC(=O)Cn1c(=NC(=O)CSCC(=O)Nc2cc(C)on2)sc2ccccc21,3.13%
2,Cc1cc(C)c2c(-c3ccc(F)cc3)c(C#N)c(=O)n(C)c2n1,56.8% (active)
3,COc1ccc(CN(CCN2CCOCC2)C(=O)c2ccc(C)cc2)cc1OC,-7.19%
4,COCCNc1nc(-c2ccccc2)nc2c1oc1ccccc12,7.87%
5,CCN(CC)C(=O)CSc1nnc(-c2cnccn2)n1-c1ccc(C)cc1,5.46%
6,Cn1c(=O)[nH]c(=O)c2c1nc(CN(Cc1ccccc1)Cc1ccccc1)n2CCN1CCOCC1,-1.09%
7,COc1ccc(CNC(=O)C2CCN(C(=O)c3ccco3)CC2)cc1,-1.19%
8,CCc1ccc2c(c1)NC(=O)C2(C)Cc1ccc(OC(F)(F)F)cc1 (stereo not given),4.7%
9,COc1ccc(-c2nc3n(c(=O)c2C#N)CCS3)c(OC)c1,0.62%
10,Nc1nc(/C(=C/CC(=O)O)C(=O)N[C@@H]2C(=O)N3C(C(=O)O)=CCS[C@H]23)cs1,-0.02%
11,CCOC(=O)c1c(NC(=O)CCCN2CCOCC2)sc2c1CC(C)(C)OC2,2.68%
12,O=C(N[C@H]1CC[C@H](CC(=O)N2CCCCC2)O[C@@H]1CO)c1cccc(F)c1,3.8%
13,COC(=O)c1ccc(OCC(O)CN(CCO)CC(O)Cn2ccc3ccccc32)cc1 (stereo not given),4.36%
14,O=C(O)CSCNC(=O)CC12CC3CC(CC(C3)C1)C2,5.91%
15,CCOc1ccc2cc(C#N)c(SCC(=O)OC)nc2c1,116% (active)
16,COc1ccc(C(=O)OCCN(C)C2CN(Cc3cn(Cc4cccc(C)c4)nn3)S(=O)(=O)C2)cc1OC (stereo not given),-5.04%
17,COc1ccc(C(=O)N2CCCN(C)CC2)c(OC)c1,1.46%
18,CCc1ccc(-c2cc3c(=O)n(CC(=O)NCCCN4CCN(Cc5ccccc5)CC4)nc(C)n3n2)cc1,2.85%
19,Cc1cc(C)c2nc(SCC(=O)N(C)C3CCS(=O)(=O)C3)cc(C)c2c1 (stereo not given),64% (active)
20,O=c1cc(N2CCCCC2)c(-c2ccccc2)nn1Cc1cccc(F)c1,30.7% (active)
21,COc1ccc(-c2noc(CCCC(=O)NC3CCCC3)n2)cc1OC,-0.42%
22,COc1ccc(-c2cc(-c3nnc(SCC(=O)Nc4cccc5ccccc45)n3N)[nH]n2)cc1,-0.24%
23,CC1(C)C(C=C(Cl)Cl)C1C(=O)N(Cc1ccc(Cl)cc1)C1CCS(=O)(=O)C1 (stereo not given),2.8%

row,Compound,activity
1,CCc1c(C)nc2c(-c3ccccc3)c(C)nn2c1Nc1ccc(NC(C)=O)cc1,-3.83%
2,Cc1nc2cc(NC(=O)CSc3nc4c(C)cccc4cc3C#N)ccc2s1,95.7% (active)
3,CC(C)(C)N1CC(c2nc3ccccc3n2Cc2ccc(F)cc2)CC1=O (stereo not given),-4.96%
4,O=C(NC1CC1)C(Cc1ccccc1)NS(=O)(=O)c1ccccc1F (stereo not given),3.33%
5,c1ccc(-c2cc(-c3nnc4sc(-c5ccccn5)nn34)[nH]n2)cc1,22.2% (active)
6,CCOC(=O)C1CCN(C(=O)C(C)(C)NC(=O)Nc2ccc(F)c(F)c2)CC1,-2.08%
7,O=C(COc1ccc2ccccc2c1)N1CCN(C(=O)c2cccs2)CC1,7.29%
8,O=C1CCCC2=C1C(c1ccccc1)n1c(s/c(=C/c3cccc(F)c3)c1=O)=N2 (stereo not given),35% (active)
9,O=C(Nc1ccccc1F)c1ccccc1-c1ccccc1,8.73%
10,c1cncc(CNc2ccnc(-c3ccc4c(c3)OCO4)n2)c1,3.58%
11,CCCC(=O)Nc1ncnc2c1ncn2C1O[C@@H]2COP(=O)(O)O[C@H]2[C@H]1OC(=O)CCC (stereo not given in full),-3.72%
12,CCOc1ccc(C(=O)Nc2nccs2)cc1[N+](=O)[O-],13.7%
13,COc1ccc(CCNC(=O)CCC(=O)NC2CCCCC2)cc1OC,-2.47%
14,CCc1ccc2c(c1)cc(CN(C(=S)Nc1ccccc1Cl)C1CC1)c1nnnn12,18.7% (active)
15,COc1ccc(N(CC(=O)Nc2cccc3ccccc23)S(C)(=O)=O)c(OC)c1,0.94%
16,COC(=O)c1sc(NC(=O)c2ccc(OC)cc2OC)nc1C,28.7% (active)
17,O=C1NC(c2ccccc2)=NC1(Nc1ccccn1)C(F)(F)F (stereo not given),-2.21%
18,Fc1ccc(-c2ccc(-c3nn4c(-c5ccco5)nnc4s3)o2)cc1,-8.14%
19,Cc1cccc(NC(=O)c2cc(S(=O)(=O)N3CCC4(CC3)OCCO4)ccc2F)c1,-2.46%
20,O=C(Nc1ccc(F)cc1)C1CCCN(S(=O)(=O)c2ccc(-n3cnnn3)cc2)C1 (stereo not given),4.65%
21,CC(C)(C)OC(=O)C[C@@H]1C/C=C\C[C@H](CC(=O)N[C@@H](CO)Cc2ccccc2)C(=O)N[C@H](Cc2ccccc2)COC1=O,-3.46%
22,O=C(NCc1ccco1)C1CCCN(S(=O)(=O)c2ccc(Cl)s2)C1 (stereo not given),-2.05%
23,CCOC(=O)N1CCN(c2cc(C)c([N+](=O)[O-])cc2F)CC1,-1.95%

row,Compound,activity
1,COc1ccc(S(=O)(=O)N2CCOCC2)cc1C(=O)Nc1nc2ccccc2s1,46.8% (active)
2,CCCCC(=O)N[C@@H]1CC[C@@]23CCCN2C(=O)CCC[C@H]3[C@H]1C,1.41%
3,O=S(=O)(c1ccccc1)c1nc(-c2ccccc2F)oc1NCc1cccnc1,-3.4%
4,C=CCN(Cc1ccc2c(c1)OCO2)C(C#CC1CC1)C(C)(C)C (stereo not given),0.61%
5,Cc1nc(SCC(=O)Nc2cc(C)on2)c2c3c(sc2n1)CCCC3,27% (active)
6,COc1cc2cc(CN(CCN3CCCC3)C(=O)Nc3ccccc3Cl)c(=O)[nH]c2cc1OC,1.22%
7,O=C(Nc1nnc(-c2ccccc2F)s1)c1ccccc1F,23.9% (active)
8,Cc1ccc(C(=O)NC(C)C(c2cccs2)N2CCOCC2)cc1C (stereo not given),-7%
9,O=C(O)C1=CCCN(CCON=C(c2ccccc2)c2ccccc2)C1,-6.65%
10,S=c1nccc(-c2cc(Cl)sc2Cl)[nH]1,20.9% (active)
11,CCCCNC(=O)CSc1nc2n[nH]c(C)c2c(=N)n1-c1cccc(Cl)c1C,23.1% (active)
12,Cc1ccc(S(=O)(=O)N(Cc2cc3ccccc3[nH]c2=O)CC2CCCO2)cc1 (stereo not given),-1.97%
13,CC(C)CC(=O)N1CCN(Cc2ccccc2Br)CC1,1.77%
14,Cc1ccc(C(=O)Nc2nnc(-c3cccs3)s2)cc1C,22.5% (active)
15,Cn1nccc1NS(=O)(=O)c1ccc(F)cc1,3.3%
16,CCOC(=O)C1=C(c2ccccc2)O/C(=C(/C(=O)OC)C(F)(F)F)S1,23.2% (active)
17,CO/N=C(/C(=O)N[C@@H]1C(=O)N2C(C(=O)O)=C(CSc3nc(=O)c(O)nn3C)CS[C@H]12)c1csc(N)n1,-8.75%
18,Cc1nn(CCOc2ccc(Br)cc2)c(C)c1[N+](=O)[O-],3.89%
19,O=C(COc1ccc(Cl)cc1)N1CCN(S(=O)(=O)c2ccc(Cl)cc2)CC1,-0.97%
20,Cc1ccc2nc(C)c3c(c2c1)N(c1ccccc1)CC3,8.49%
21,Nc1nc2c(ncn2[C@@H]2O[C@H](C(=O)N[C@H](Cc3ccccc3)C(=O)NCC3CCCCC3)[C@@H](O)[C@H]2O)c(=O)[nH]1,2.3%
